In PubChem BioAssay (EPA / NIEHS):
Values joined by “and” are separate entries in the source; they are usually repeats but may differ in a detail not shown here. Equal entries are not always repeated. Results filed as inconclusive are left out. A structure can be active in one record and inactive in another. Active and inactive are the calls of the source. How the source made its calls: active means hit-call score of the fitted dose curve at least 0.9, where 1 is the maximum; inconclusive means response in the unintended direction; inactive means score below 0.9.

Target: human Adenosine Transporter (Adot), SLC29A1 (gene 2030) (UniProt Q99808)
Sequence (Q99808 whole entry, looked up): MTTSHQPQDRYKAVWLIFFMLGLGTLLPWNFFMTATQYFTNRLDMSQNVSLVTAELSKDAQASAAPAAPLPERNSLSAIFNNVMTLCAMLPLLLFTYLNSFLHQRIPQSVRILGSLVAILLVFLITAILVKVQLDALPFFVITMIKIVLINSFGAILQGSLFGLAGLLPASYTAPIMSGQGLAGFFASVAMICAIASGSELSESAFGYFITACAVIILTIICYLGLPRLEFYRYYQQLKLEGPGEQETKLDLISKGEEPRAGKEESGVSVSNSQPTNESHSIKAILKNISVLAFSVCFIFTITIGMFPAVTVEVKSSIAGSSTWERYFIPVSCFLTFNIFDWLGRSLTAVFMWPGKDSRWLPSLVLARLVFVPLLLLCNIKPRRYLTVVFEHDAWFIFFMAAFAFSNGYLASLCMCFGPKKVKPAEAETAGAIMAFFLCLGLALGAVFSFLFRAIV
Assay: NVS_TR_hAdoT: NovaScreen (NVS) Transporter Assay for human Adenosine Transporter (Adot) (AID 2283368)
Protocol: NVS_TR_hAdoT is a biochemical, single-readout assay that uses extracted gene-proteins from U937 in a cell-free assay. Measurements were taken 1 hour after chemical dosing in a 96-well plate.NVS_TR_hAdoT is one of one assay component(s) measured or calculated from the NVS_TR_hAdoT assay. It is designed to make measurements of radioligand binding, a form of binding reporter, as detected with scintillation counting signals by Filter-based radiodetection technology.Data from the assay component NVS_TR_hAdoT was analyzed into 1 assay endpoint. This assay endpoint, NVS_TR_hAdoT, was analyzed in the positive analysis fitting direction relative to DMSO as the negative control and baseline of activity. Using a type of binding reporter, loss-of-signal activity can be used to understand changes in the binding as they relate to the gene SLC29A1. Furthermore, this assay endpoint can be referred to as a primary readout, because the performed assay has only produced 1 assay endpoint. To generalize the intended target to other relatable targets, this assay endpoint is annotated to the transporter intended target family, where the subfamily is nucleoside transporter.
Binding assays used specific radioligands (tritiated, iodinated) with non-radioactive competitive displacement ligands in agonist or antagonist protocols (as indicated) and various reference compounds and inhibitors to titrate specific binding to receptors and transporters. Most enzyme assays (CYPs, kinases, phosphatases, proteases, HDACs) used recombinant protein and specific substrates (fluorescence mostly, some colorimetric and radioactive) and inhibitors, followed by a biochemical separation of substrate and product. All assays for the biochemical HTS were initially run in duplicate at a single concentration (10 uM for CYP450 assays and 25 uM for all others). Assay-chemical combinations meeting a pre-defined threshold (e.g., 30% inhibition and other criteria defined below) were then run in singleton concentration-response format with maximum concentration of 20 uM for CYPs and 50 uM for all others. […]

SMILES | AC50 | outcome
CCCN(CCOc1c(Cl)cc(Cl)cc1Cl)C(=O)n1ccnc1 | 8.65 µM (active) | 
Oc1ccc(Cl)cc1Cc1ccccc1 | 39.8 µM (active) and 25.2 µM (active) and 36.3 µM (active) | inactive
